Assay results: PubChem BioAssay
Active and inactive are the calls of the source.

What was measured:
[1] = small molecules captured by biotinylated probe aFSTL3 – biochemical, small-molecule microarray, fluorescence 635/667, stem cell growth factor project, primary screen (AID 1064); conditions: higher = more signal;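 also: measures binding of the biotinylated anti-FSTL3 antibody to printed compounds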
[2] = binders from COS7 lysate, DM2A8 probe, primary screen, torsin A project, cell lysate, small-molecule microarray, fluorescence 635/667 (AID 1065); conditions: higher = more signal, COS7 lysate expressing mutant human TOR1A
[3] = small molecules captured by biotinylated probe aFGF2 – biochemical, small-molecule microarray, fluorescence 635/667, stem cell growth factor project, primary screen (AID 1067); conditions: higher = more signal;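 also: measures binding of biotinylated aFGF2 protein to printed compounds on slides; z-score merges feature fluorescence and signal-to-noise across triplicate slides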
[4] = small molecules captured by biotinylated probe aFGF10 – biochemical, small-molecule microarray, fluorescence 635/667, stem cell growth factor project, primary screen (AID 1071); conditions: higher = more signal;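 also: score merges 667 nm spot intensity and signal to noise from triplicate slides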
[5] = biological target: Neurogenic locus notch homolog protein 2 (Homo sapiens) (UniProt Q04721); assay: small molecules binding Notch2 protein – biochemical, small-molecule microarray, 635 nm fluorescence, stem cell growth factors, primary screen (AID 1073); conditions: higher = more signal
[6] = biological target: Pro-neuregulin-1, membrane-bound isoform (Homo sapiens) (UniProt Q02297); assay: small molecules binding neuregulin-1 protein – biochemical, small-molecule microarray, fluorescence 635/667, psychiatric disease protein project, primary screen (AID 1075); conditions: NRG1 binding, 635 nm fluorescence, higher = more signal;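 also: score combines 667 nm spot fluorescence with signal to noise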
[7] = system: Neuregulin-1 EGF-like domain; assay: small molecules binding NRG1 EGF domain – biochemical, small-molecule microarray, 635 nm fluorescence, primary screen (AID 1081); conditions: higher = more signal;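 also: binding of the protein to compounds printed on small-molecule microarray slides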
[8] = FRG1 expression reporter modulators in myotubes – cell-based, C2C12 myotubes, firefly/Renilla luciferase, luminescence, FRG1 inhibition for FSHD, primary screen (AID 1084); conditions: FRG1 promoter luciferase, higher = more signal, called active from +8 up or from −8 down
[9] = small molecules captured by biotinylated probe aFST – biochemical, small-molecule microarray, fluorescence 635/667, stem cell growth factor project, primary screen (AID 1086); conditions: higher = more signal;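 also: score merges 667 nm fluorescence with signal-to-noise of each printed compound spot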
[10] = binders of probe aHhip on microarray, primary screen, stem cell growth factor project, biochemical, small-molecule microarray, fluorescence 635/667 (AID 1087); conditions: higher = more signal;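 also: score merges spot fluorescence at 667nm with spot signal to noise ratio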
[11] = system: PRMT1 (protein arginine N-methyltransferase 1); assay: small molecules binding arginine methyltransferase PRMT1 – biochemical, small-molecule microarray, 635 nm fluorescence, primary screen (AID 1088); conditions: higher = more signal;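 also: binding of Prmt1 protein to compounds spotted on small-molecule microarray slides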
[12] = growth effects on S. cerevisiae YJM789 – YJM789 clinical isolate, OD600, 24 h, basal, primary screen (AID 1089); conditions: higher = more signal, called active from +8 up or from −8 down;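 also: growth of clinical yeast isolate S. cerevisiae YJM 789 seeded 1000 cells per well; test concentration not given here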
[13] = S. pombe growth modifiers, basal conditions – strain 972, OD600, 24 h, no modulator, primary screen (AID 1090);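 also: basal condition with compound alone and no growth modifier present; test concentration not given here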; conditions: S. pombe 972 growth, higher = more signal, called active from +8 up or from −8 down
[14] = budding yeast growth modifiers under rapamycin – strain BY4716, OD600, 96 h, primary screen (AID 1091); also: test concentration not given here; conditions: S. cerevisiae BY4716 + rapamycin, higher = more signal, called active from +8 up or from −8 down
[15] = biological target: Torsin-1A-interacting protein 2 (Homo sapiens) (UniProt Q8NFQ8); assay: small molecules binding lysate-expressed LULL1 – cell lysate, human LULL1 lysate, 635/667 nm fluorescence, primary screen (AID 1092); conditions: small-molecule microarray, hLULL1 lysate binding, 635 nm fluorescence; higher = more signal;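 also: probe is lysate of COS7 cells overexpressing human LULL1; score merges per-feature 667 nm fluorescence with signal-to-noise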
[16] = optical density change of DRC41 E. coli – strain DRC41, OD650, 24 h, E. coli filamentation project, primary screen (AID 1093);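 also: MC1000 strain lacking acrAB efflux and sulA so SOS filamentation is blocked; test concentration not given here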; conditions: E. coli DRC41 growth, higher = more signal, called active from +8 up or from −8 down
[17] = probe aLefty2 binding to arrayed compounds – biochemical, biotinylated probe, 635/667 nm fluorescence, primary screen (AID 1094); conditions: small-molecule microarray, higher = more signal;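 also: score merges spot fluorescence near 667 nm with spot signal-to-noise ratio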
[18] = system: Noggin (protein binding on small-molecule microarray); assay: small molecules binding Noggin protein – biochemical, 635/667 nm fluorescence, primary screen (AID 1095); conditions: 635 nm fluorescence, higher = more signal;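 also: score merges 667 nm feature fluorescence with signal to noise over triplicate slides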
[19] = biological target: Neurogenic locus notch homolog protein 3 (Homo sapiens) (UniProt Q9UM47); assay: small molecules binding NOTCH3 protein – biochemical, 635/667 nm fluorescence, primary screen (AID 1096); conditions: small-molecule microarray, 635 nm fluorescence, higher = more signal
[20] = probe aEGFR binding to arrayed compounds – biochemical, biotinylated probe, 635/667 nm fluorescence, primary screen (AID 1097); conditions: small-molecule microarray, higher = more signal;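 also: probe is a biotinylated anti-EGFR antibody binding compounds printed on slides; score combines fluorescence near 667 nm and signal to noise of each spot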

Neurogenic locus notch homolog protein 3 (Homo sapiens), sequence (Q9UM47 whole entry, looked up): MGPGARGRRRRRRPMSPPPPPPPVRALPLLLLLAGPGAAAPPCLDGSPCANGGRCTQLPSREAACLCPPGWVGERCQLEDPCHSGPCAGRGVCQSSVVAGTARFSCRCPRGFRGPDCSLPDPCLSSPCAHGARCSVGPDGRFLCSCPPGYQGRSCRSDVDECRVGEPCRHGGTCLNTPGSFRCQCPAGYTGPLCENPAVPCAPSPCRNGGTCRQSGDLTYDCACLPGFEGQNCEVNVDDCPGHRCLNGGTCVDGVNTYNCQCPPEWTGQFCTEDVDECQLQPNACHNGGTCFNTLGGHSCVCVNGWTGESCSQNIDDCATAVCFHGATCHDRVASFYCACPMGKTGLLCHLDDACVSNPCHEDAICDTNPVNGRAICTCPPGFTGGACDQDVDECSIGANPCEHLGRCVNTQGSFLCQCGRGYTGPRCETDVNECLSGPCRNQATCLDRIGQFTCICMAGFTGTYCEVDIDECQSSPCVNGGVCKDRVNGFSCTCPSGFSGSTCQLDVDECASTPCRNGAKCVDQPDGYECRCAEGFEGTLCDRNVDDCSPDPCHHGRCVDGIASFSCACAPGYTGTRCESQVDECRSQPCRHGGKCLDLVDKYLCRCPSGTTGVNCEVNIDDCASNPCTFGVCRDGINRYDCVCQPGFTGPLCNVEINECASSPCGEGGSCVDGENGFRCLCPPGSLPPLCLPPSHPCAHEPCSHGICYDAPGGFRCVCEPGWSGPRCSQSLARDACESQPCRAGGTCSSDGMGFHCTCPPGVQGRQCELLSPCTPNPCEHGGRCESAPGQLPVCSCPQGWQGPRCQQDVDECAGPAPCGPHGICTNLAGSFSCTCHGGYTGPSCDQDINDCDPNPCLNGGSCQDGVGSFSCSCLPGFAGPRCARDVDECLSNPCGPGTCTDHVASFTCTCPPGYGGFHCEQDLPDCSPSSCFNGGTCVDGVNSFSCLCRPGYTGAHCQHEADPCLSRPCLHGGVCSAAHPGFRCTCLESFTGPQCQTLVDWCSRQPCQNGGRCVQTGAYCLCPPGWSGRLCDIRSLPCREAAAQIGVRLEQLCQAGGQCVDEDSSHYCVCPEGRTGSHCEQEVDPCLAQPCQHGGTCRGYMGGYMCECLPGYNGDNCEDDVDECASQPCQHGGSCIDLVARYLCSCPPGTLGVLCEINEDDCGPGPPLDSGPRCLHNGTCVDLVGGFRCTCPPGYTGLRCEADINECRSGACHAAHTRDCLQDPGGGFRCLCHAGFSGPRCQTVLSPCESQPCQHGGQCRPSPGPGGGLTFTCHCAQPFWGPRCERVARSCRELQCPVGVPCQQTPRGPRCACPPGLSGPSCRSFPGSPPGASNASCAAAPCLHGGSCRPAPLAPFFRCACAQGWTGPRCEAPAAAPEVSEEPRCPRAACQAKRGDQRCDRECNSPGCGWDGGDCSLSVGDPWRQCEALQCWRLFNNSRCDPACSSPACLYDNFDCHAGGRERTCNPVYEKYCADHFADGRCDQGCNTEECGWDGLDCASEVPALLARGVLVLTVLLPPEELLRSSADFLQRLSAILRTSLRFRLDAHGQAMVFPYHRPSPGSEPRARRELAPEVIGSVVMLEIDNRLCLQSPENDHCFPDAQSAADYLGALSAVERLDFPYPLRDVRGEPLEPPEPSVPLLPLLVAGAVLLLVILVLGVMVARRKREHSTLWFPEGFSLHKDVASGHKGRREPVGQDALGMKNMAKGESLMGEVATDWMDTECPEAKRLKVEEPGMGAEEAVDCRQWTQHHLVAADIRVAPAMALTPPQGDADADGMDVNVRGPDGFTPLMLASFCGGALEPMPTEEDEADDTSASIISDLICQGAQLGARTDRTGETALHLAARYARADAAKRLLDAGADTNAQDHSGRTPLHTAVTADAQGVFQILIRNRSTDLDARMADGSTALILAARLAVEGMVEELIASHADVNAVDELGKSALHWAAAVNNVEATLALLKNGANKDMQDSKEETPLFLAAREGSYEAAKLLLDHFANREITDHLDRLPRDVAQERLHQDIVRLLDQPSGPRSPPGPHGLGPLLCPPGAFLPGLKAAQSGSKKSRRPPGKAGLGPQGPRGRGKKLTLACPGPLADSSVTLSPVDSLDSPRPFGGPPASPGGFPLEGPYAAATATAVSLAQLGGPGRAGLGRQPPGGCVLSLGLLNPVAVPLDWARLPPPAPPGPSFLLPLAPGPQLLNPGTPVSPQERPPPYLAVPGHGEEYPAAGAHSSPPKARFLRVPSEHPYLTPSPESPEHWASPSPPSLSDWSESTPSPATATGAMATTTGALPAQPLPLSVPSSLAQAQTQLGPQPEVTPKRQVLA
Neurogenic locus notch homolog protein 2 (Homo sapiens), sequence (Q04721 whole entry, looked up, canonical isoform): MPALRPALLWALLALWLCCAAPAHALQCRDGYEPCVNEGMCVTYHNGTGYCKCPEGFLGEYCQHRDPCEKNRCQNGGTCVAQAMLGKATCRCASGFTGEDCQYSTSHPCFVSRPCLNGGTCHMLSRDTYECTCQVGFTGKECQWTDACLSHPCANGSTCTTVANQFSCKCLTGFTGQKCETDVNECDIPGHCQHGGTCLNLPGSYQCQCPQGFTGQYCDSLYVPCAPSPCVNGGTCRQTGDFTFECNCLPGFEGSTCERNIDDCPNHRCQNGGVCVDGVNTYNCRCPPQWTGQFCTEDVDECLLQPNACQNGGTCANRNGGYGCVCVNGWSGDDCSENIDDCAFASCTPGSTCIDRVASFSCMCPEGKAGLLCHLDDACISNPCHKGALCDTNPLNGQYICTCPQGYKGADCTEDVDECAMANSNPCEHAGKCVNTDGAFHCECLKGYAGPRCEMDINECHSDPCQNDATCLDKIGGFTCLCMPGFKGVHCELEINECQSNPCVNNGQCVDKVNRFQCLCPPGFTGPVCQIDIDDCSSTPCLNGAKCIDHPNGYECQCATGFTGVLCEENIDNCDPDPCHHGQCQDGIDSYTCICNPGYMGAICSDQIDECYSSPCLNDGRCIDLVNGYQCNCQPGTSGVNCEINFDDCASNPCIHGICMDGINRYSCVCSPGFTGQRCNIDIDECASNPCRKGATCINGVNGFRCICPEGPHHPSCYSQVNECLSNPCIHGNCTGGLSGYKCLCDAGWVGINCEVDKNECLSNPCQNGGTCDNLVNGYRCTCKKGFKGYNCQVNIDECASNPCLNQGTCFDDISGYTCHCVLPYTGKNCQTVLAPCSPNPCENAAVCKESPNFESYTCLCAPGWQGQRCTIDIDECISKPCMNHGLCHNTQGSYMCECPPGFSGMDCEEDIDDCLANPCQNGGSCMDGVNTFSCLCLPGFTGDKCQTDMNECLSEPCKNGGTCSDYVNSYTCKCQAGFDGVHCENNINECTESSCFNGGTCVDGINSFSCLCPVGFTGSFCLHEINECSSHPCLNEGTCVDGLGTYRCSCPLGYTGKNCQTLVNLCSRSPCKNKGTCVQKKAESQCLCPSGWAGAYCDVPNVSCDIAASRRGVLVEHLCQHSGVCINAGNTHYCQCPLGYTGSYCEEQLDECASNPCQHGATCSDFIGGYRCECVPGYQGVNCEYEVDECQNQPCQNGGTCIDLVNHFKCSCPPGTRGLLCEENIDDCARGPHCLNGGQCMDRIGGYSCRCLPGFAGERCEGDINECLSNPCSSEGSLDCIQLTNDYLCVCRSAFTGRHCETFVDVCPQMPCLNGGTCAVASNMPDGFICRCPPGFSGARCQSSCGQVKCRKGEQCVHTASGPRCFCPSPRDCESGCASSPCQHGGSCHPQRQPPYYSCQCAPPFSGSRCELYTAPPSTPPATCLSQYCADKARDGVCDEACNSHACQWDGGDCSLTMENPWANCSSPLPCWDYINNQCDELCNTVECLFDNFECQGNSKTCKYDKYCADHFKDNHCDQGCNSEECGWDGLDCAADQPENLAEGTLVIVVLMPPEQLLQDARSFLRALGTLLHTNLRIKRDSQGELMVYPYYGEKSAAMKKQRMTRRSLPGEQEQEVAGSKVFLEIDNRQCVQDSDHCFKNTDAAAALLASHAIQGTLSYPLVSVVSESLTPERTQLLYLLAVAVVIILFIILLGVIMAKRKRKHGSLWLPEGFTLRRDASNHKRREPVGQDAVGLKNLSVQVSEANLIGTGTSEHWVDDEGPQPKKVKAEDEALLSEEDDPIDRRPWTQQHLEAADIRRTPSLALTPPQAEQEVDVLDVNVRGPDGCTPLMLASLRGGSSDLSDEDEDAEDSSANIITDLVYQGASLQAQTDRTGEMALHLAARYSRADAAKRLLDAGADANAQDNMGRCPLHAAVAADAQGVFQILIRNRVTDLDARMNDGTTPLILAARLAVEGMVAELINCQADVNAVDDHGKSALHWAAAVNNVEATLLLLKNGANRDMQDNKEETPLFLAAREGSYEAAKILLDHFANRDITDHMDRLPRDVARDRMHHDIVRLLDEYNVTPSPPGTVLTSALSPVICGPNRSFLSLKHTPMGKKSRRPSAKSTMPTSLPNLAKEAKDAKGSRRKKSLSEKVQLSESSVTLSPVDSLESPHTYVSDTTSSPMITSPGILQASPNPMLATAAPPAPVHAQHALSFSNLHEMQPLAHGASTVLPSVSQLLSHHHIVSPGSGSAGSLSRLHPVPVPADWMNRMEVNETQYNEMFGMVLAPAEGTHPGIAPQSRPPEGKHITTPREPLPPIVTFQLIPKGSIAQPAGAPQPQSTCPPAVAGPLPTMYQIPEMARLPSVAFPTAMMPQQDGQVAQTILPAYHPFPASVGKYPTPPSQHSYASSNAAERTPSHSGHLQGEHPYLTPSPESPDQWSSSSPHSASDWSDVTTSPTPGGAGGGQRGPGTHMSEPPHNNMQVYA

SMILES	composite z-score [1]	composite z-score [2]	composite z-score [3]	composite z-score [4]	composite z-score [5]	composite z-score [6]	composite z-score [7]	z-score [8]	composite z-score [9]	composite z-score [10]	composite z-score [11]	z-score [12]	z-score [13]	z-score [14]	composite z-score [15]	z-score [16]	composite z-score [17]	composite z-score [18]	composite z-score [19]	composite z-score [20]
COC(=O)c1c(CC[C@@H](CO)NC(=O)N[C@@H](Cc2ccccc2)Cn2cc(C3(O)CCCCC3)nn2)oc(C(C)=O)c1C(=O)OC	-0.352	1.02	-0.0478	0.337	0.617	0.824	0.862	1.14 (inactive)	0.439	-0.0994	1.55	-2.65 (inactive)	-1.81 (inactive)	-0.415 (inactive)	1.38	1.31 (inactive)	-0.0441	1.09	1.12	0.0117
COCCOC(=O)N1C(=O)[C@@]2(c3cc(C#CCCO)ccc31)[C@H](c1ccccc1OCCO)N1[C@H](c3ccccc3)[C@H](c3ccccc3)OC(=O)[C@H]1[C@@H]2C(=O)N1CCN(c2ncccn2)CC1	0.546	-0.481	0.0763	0.949	1.55	1.66	1.26	-1.54 (inactive)	1.4	0.463	1.54	1.24 (inactive)	1.08 (inactive)	3.94 (inactive)	2.32	-0.27 (inactive)	0.571	0.725	1.03	0.339
COC(=O)C(CC#Cc1ccc2c(c1)[C@]1(C(=O)N2)[C@H](C(=O)NC[C@H](O)c2ccccc2)[C@H]2C(=O)O[C@H](c3ccccc3)[C@H](c3ccccc3)N2[C@@H]1c1ccc(OCCO)cc1)C(=O)OC	1.4	1.2	0.225	0.641	1.37	1.41	1.3	1.9 (inactive)	2.31	-0.447	1.54	2.7 (inactive)	1.16 (inactive)	3.93 (inactive)	3.62	-0.207 (inactive)	0.14	1.87	1.05	0.345
O=C1N(CCS(=O)(=O)c2ccccc2)Cc2ccccc2C[C@]12N=C(c1ccc(OCCCO)cc1)O[C@@H]2c1ccccc1	1.36	0.97	0.0901	-0.0674	0.633	1.33	1.31	-0.436 (inactive)	0.607	-0.27	1.54	-0.452 (inactive)	1.2 (inactive)	4.94 (inactive)	3.45	0.175 (inactive)	0.366	1.2	1.05	0.177
COCCOC(=O)N1C(=O)[C@@]2(c3ccccc31)[C@H](C(=O)NC[C@H](O)c1ccccc1)[C@H]1C(=O)O[C@H](c3ccccc3)[C@H](c3ccccc3)N1[C@@H]2c1ccc(OCCO)cc1	-0.242	0.591	-0.113	0.36	1.38	0.977	1.08	-0.31 (inactive)	0.53	0.0283	1.54	1.98 (inactive)	1.64 (inactive)	6.18 (inactive)	2.85	1.77 (inactive)	-0.066	1.81	1.04	-0.023
COCCOC(=O)N1C(=O)[C@@]2(c3ccccc31)[C@H](c1ccc(O)cc1)N1[C@H](c3ccccc3)[C@H](c3ccccc3)OC(=O)[C@H]1[C@@H]2C(=O)N1CCc2cc(OC)c(OC)cc2C1	0.21	0.0749	0.0631	0.691	1.15	1.08	0.938	-1.47 (inactive)	1.05	-0.179	1.54	-1.36 (inactive)	0.201 (inactive)	1.3 (inactive)	1.17	-0.121 (inactive)	0.0191	1.04	1.06	0.101
Cc1ccc(S[C@]2(C(=O)NCc3ccccc3)CC(=O)N(Cc3ccccc3)[C@@H]2c2ccc(CO)cc2)cc1	0.264	-0.443	-0.0165	0.793	-0.338	1.33	1.09	-2.33 (inactive)	-0.0886	-0.169	1.55	-0.349 (inactive)	-0.288 (inactive)	-0.0702 (inactive)	3.04	-0.927 (inactive)	-0.001	-0.9	-0.91	-0.272
O=C(CS)NCCCCCCNC(=O)[C@@H]1C[C@@H]2C(=O)N3CCC[C@H]3C(=O)N2[C@@H]1c1ccc(O)cc1	0.525	0.0083	-0.111	0.589	-0.473	0.494	1.38	0.999 (inactive)	-0.28	-0.254	1.14	0.883 (inactive)	0.626 (inactive)	1.07 (inactive)	2.54	0.0508 (inactive)	-0.0903	-0.221	0.165	-0.118
Cc1ccc(S[C@]2(C(=O)NCCN3CCOCC3)CC(=O)N(Cc3cc(C(F)(F)F)cc(C(F)(F)F)c3)[C@@H]2c2ccc(CO)cc2I)cc1	0.428	-0.542	-0.131	-0.44	-0.297	1.98	0.0049	0.679 (inactive)	0.0607	0.0333	0.95	-3.19 (inactive)	-4.73 (inactive)	14.2 (active)	0.509	-1.52 (inactive)	-0.183	-1.06	-0.122	-0.0828
COCC(=C=CC[C@H](O)c1ccc(OCCO)cc1)C[C@H](O)c1cc(Cl)cc(Cl)c1O	-0.327	0.95	-0.0125	0.754	0.623	0.458	1.16	-3.67 (inactive)	0.582	0.0505	1.55	-24.9 (active)	-20.5 (active)	-3.87 (inactive)	-1.22	0.813 (inactive)	-0.166	1.86	1.12	-0.0334
